The values that follow come from PubChem BioAssay AID1259400 (National Center for Advancing Translational Sciences (NCATS), 2018).

The campaign covered roughly 350,000 compounds. About 2,100 (0.6%) were called active. Roughly 1% stayed inconclusive and do not appear here.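 How the source made its calls: active means activity change of -60% or lower, but not beyond a set lower limit; inconclusive means change between -60% and -40%, or beyond the set limit; inactive means change above -40%.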 What follows is part of a selection rich in actives, with near analogues and random picks from the rest.
On the % scale 0 is the no-effect control and ±100 the full control effect.

Relaxin receptor 1 (Homo sapiens), sequence (Q9HBX9 whole entry, looked up): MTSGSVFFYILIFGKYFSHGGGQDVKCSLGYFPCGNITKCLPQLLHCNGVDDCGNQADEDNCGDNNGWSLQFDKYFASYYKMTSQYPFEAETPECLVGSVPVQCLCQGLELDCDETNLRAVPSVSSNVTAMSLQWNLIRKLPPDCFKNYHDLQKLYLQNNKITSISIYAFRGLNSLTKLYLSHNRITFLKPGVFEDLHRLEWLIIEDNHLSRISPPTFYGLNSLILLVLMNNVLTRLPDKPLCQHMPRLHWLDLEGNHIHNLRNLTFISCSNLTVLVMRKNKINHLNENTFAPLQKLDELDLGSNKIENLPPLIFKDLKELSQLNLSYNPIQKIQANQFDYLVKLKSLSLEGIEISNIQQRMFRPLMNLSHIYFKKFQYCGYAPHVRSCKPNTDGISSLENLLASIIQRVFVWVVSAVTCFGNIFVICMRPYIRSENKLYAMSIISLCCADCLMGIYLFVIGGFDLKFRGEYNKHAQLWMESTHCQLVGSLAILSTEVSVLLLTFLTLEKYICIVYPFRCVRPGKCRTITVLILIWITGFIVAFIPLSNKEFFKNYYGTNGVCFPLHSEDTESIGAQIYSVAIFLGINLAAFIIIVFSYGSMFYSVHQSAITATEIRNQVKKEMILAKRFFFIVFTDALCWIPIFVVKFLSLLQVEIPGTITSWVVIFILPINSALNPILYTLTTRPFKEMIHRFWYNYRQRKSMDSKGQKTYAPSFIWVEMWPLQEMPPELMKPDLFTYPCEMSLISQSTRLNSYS

The assay addresses Relaxin receptor 1 (Homo sapiens) (UniProt Q9HBX9). The assay is described as follows: qHTS Assay for Antagonists of the Relaxin Receptor RXFP1. The settings on record: HEK293-RXFP1, relaxin-stimulated cAMP HTRF, 30 min; at 57.5 µM; active compounds read low.
Consider `Cc1cccc(-n2ncc(C(=O)N3CCC(C)CC3)c2C2CCN(C(=O)OC(C)(C)C)CC2)c1`, for which the activity change, negative = inhibition was 1.6% (inactive). For `Clc1ccc(CSc2nncn3c2cc2occc23)cc1` the value was -27.8% (inactive); for `COc1ccc(Cn2ccn(Cc3cccc(OC)c3)c(=O)c2=O)cc1`, 1.35% (inactive); for `COc1ccccc1C(=O)Nc1c(C(=O)N(C)Cc2ccccc2)sc2nc(C)c(Cl)c(C)c12`, -8.81% (inactive). As to `O=C(NCC(c1ccc(Cl)cc1)N1CCOCC1)c1ccccc1F` (stereo unspecified), the activity change, negative = inhibition is -0.553% (inactive). To `Cc1nnc(Nc2ccccc2F)s1` belongs 3.61% (inactive); to `COc1ccc(N2CCN(C(=O)CSCc3nc(-c4ccccc4Cl)oc3C)CC2)cc1`, -64.6% (active).

Take `O=C(CCN1CCN(C/C=C/c2ccccc2)CC1)Nc1ccccc1Cl`: the activity change, negative = inhibition was 3.3% (inactive). For `Cc1cccc(N2CCN(C(=O)C3CCN(S(=O)(=O)c4cnc[nH]4)CC3)CC2)c1C` the value was -5.38% (inactive); for `c1ccc(CN=C2Nc3ccccc3CS2)nc1`, -70.7% (active); for `CCN(CC)CCN(C(=O)c1ccc2c(c1)CCCC2)c1nc2c(OC)cccc2s1`, -18.9% (inactive). For `O=C(OCCN1CCOCC1)c1cccnc1Nc1cccc(C(F)(F)F)c1` the value was -38.4% (inactive); for `CCOc1ccc(-c2cc(C)n3nc(C(=O)Nc4ccc(C)c(C)c4)cc3n2)cc1`, -24% (inactive). For `C=CCC(C(=O)c1ccccc1)[N+](C)(C)CC=C` (stereo unspecified) the value was -82.2% (active); for `COc1ccc(NC(=O)NC(C)c2c(-n3cccc3)sc(C)c2C)cc1OC` (stereo unspecified), -9.76% (inactive).

Take `COCc1c(C(=O)N/N=C\c2cccnc2)nnn1-c1nonc1N`: the activity change, negative = inhibition is -21.1% (inactive).

Turning to `C=CS(=O)c1sc(Cl)c(N2CCOCC2)c1[N+](=O)[O-]` (stereo unspecified), the activity change, negative = inhibition was -60.3% (active). For `O=C(C1CCC(Cn2c(=O)c3sccc3n(Cc3ccccc3F)c2=O)CC1)N1CCCCC1` (stereo unspecified) the value was -8.5% (inactive). With `COc1ccc(OCC(O)CNCCNc2nccc(C(F)(F)F)n2)cc1` (stereo unspecified), the activity change, negative = inhibition is 6.63% (inactive). For `CC1(C(=O)N/N=C/c2cc3c(cc2Br)OCO3)CC1(Br)Br` (stereo unspecified) the value was -82.7% (active).

As for `CCc1nnc(SCc2c(F)cccc2Cl)c2cc3sccc3n12`, the activity change, negative = inhibition was 3.15% (inactive). For `COc1ccccc1N1CCN(S(=O)(=O)CCNC(=O)COc2ccc(F)cc2)CC1` the value was 8.32% (inactive); for `O=C(c1ccco1)n1nc(-c2ccc(Cl)cc2)nc1NCc1ccccc1`, -6.49% (inactive); for `COc1ccc(Cl)cc1N(CC(=O)N1CCCCC1)S(C)(=O)=O`, 15.3% (inactive). On to `COc1ccc(OC)c(NC(=O)/C=C/c2ccc(C)o2)c1`, for which the activity change, negative = inhibition was -0.228% (inactive). To `O=c1oc2ccccc2c(=O)c2ccccc12` belongs 10.6% (inactive); to `CCN1CCN(c2cc(C)c3cc(NC(=O)c4cc(Cl)ccc4OC)ccc3n2)CC1`, -19.5% (inactive); to `Cc1ccc(-c2nc3cccc(C)n3c2Nc2ccc3c(c2)OCCO3)cc1`, 3.27% (inactive). To `O=C(/C=C/c1cc2c(cc1Br)OCO2)NCc1ccc(Cl)cc1` belongs 0.543% (inactive); to `Oc1c(Cl)cc(Cl)c(Cl)c1Cc1c(O)c(Cl)cc(Cl)c1Cl`, -62.6% (active).

Consider `O=C(NNc1nc(N2CCCC2)nc(N2CCCC2)n1)c1ccccc1`, for which the activity change, negative = inhibition was -63.3% (active).

As to `CCCCN1C(=O)C(C)=C(C)C1OCCc1ccc(OC)c(OC)c1` (stereo unspecified), the activity change, negative = inhibition was -1.03% (inactive). On to `O=C(CCl)Nc1cccc(CP(=O)(c2ccccc2)c2ccccc2)c1`, for which the activity change, negative = inhibition is -12.2% (inactive). To `CCS(=O)(=O)c1ncc(N(Cc2ccc(F)cc2)Cc2ccco2)c(C(=O)Nc2cc(C)ccc2C)n1` belongs -11.8% (inactive); to `Cc1sc(C2C(C#N)=C(N)N(c3cccc(Cl)c3)C3=C2C(=O)CCC3)cc1CN1CCOCC1` (stereo unspecified), -18.6% (inactive); to `CCC1(CC)Cc2ccccc2-c2nc(CCl)[nH]c(=O)c21`, -80.4% (active). To `Cc1cc(-c2ccccc2)n2nc(-c3ccccc3)cc2n1` belongs -15.7% (inactive); to `COc1cc(OC)c(NC(=O)N2CC3CCCN3c3ccccc32)cc1Cl` (stereo unspecified), -23.5% (inactive); to `O=C(Nc1nnc(S(=O)(=O)N2CCCc3ccccc32)s1)c1cccc(F)c1`, -23.2% (inactive). Regarding `Cc1ccc(N=C2NC(=O)/C(=C/C=C/c3ccco3)S2)cc1C`, the activity change, negative = inhibition is -82.4% (active).

Regarding `CC1(C)OC[C@@H](COC(=O)CCc2ccc(OC[C@@H](O)CNCCNC(=O)N3CCOCC3)cc2)O1`, the activity change, negative = inhibition was -4.26% (inactive).

As for `CCCN1CCc2nc(N3CCN(C)CC3)ncc2C1`, the activity change, negative = inhibition was 3.24% (inactive). For `Cn1c(C(=O)N2CCC(C(=O)N3CCN(c4ccccc4)CC3)CC2)cc2sccc21` the value was -7.62% (inactive). For `CC(=N\NC(=O)c1cc(Br)ccc1O)/C(=N/O)C(=O)Nc1ccccc1` the value was -80.9% (active). Consider `CCC(=O)N1CCc2cc(Br)cc(S(=O)(=O)CCC(=O)NCCc3ccc(OC)c(OC)c3)c21`, for which the activity change, negative = inhibition is -17.8% (inactive).

`Cc1ccc(Nc2c(-c3ccc(Cl)cc3)nc3sccn23)c(C)c1`: the activity change, negative = inhibition was -23.7% (inactive). To `CCCCOCCOC(=O)c1cccnc1` belongs 8.56% (inactive); to `CC(=O)c1c(C)[nH]c(=S)c(C#N)c1-c1ccc(F)cc1`, 7.17% (inactive). As to `C/C=C/C=N/NC(=O)c1ccncc1`, the activity change, negative = inhibition is 14.4% (inactive). For `CCCC12CN3CC(CCC)(CN(C1)C3c1c[nH]c3ccc(OC)cc13)C2=O` (stereo unspecified) the value was -18.6% (inactive); for `O=C(Cn1cc(-c2nnnn2-c2ccc(Cl)cc2)c(=O)c2ccccc21)c1ccccc1`, -98.5% (active); for `COC(=O)c1nn(-c2cccc(Cl)c2)ccc1=O`, -8.77% (inactive).

In the case of `CCOC(=O)c1cnc2c(C)cc(C)cc2c1Nc1ccc(N2CCOCC2)cc1`, the activity change, negative = inhibition was -5% (inactive).

On to `CC(=O)Nc1cccc(-c2csc(Nc3cccc(C)n3)n2)c1`, for which the activity change, negative = inhibition was -62.8% (active). For `Cc1cccc(NC(=O)Nc2ccc3c(c2)OCO3)n1` the value was 6.53% (inactive). For `Cc1ccc(O)c(NC(=O)c2cc(-c3ccc(F)cc3)no2)c1` the value was -3.02% (inactive); for `Cc1ccccc1OCc1ccc(-c2nc(C#N)c(N3CCCCC3)o2)o1`, -8.24% (inactive). For `Cc1ccc(C2CCN(C(=O)c3cnn(-c4ccccc4Cl)c3C3CCN(C(=O)OC(C)(C)C)CC3)C2)cc1` (stereo unspecified) the value was -70.8% (active); for `CC(=O)OC1=C(C(C)=O)N(Cc2ccccc2)S(=O)(=O)c2ccccc21`, -3.88% (inactive).

Consider `COCC(C)NS(=O)(=O)c1ccc(N2CCCCS2(=O)=O)cc1` (stereo unspecified), for which the activity change, negative = inhibition was -3.31% (inactive).

In the case of `Cc1ccc(-n2ncc3c(NCCCn4ccnc4)ncnc32)cc1Cl`, the activity change, negative = inhibition was -9.38% (inactive).
